This is an account of results in PubChem BioAssay (NCI).

The nature of assay [1]: NCI Yeast Anticancer Drug Screen. Data for the rad50 strain (AID 155).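 Note: 0% = growth of vehicle-only cultures of the same strain.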 Conditions: S. cerevisiae rad50 strain growth inhibition; at 50.0 µM; stronger effect = higher value. Put shortly: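 Growth of the mutant yeast was measured after compound exposure and referenced to vehicle-treated cultures.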
Assay [2] can be described thus: NCI Yeast Anticancer Drug Screen. Data for the mec2-1 strain (AID 157). Particulars: S. cerevisiae mec2-1 strain, at 50.0 µM, stronger effect = higher value. Put shortly:
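Vehicle-treated cultures served as reference for growth inhibition of compound-exposed mec2-1 yeast.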

A short description of assay [3]: NCI Yeast Anticancer Drug Screen. Data for the sgs1 mgt1 strain (AID 161).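 Note: 0% = growth of cultures given vehicle only.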 Particulars: S. cerevisiae sgs1 mgt1 strain, at 50.0 µM, stronger effect = higher value. The method in brief:
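Test agents were incubated with a DNA-repair-mutant yeast strain. Growth was then read and compared against vehicle-treated controls.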

The nature of assay [4]: NCI Yeast Anticancer Drug Screen. Data for the cln2 rad14 strain (AID 165).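 Note: 0% = growth equal to vehicle treated cultures.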 Conditions: S. cerevisiae cln2 rad14 strain, at 50.0 µM, stronger effect = higher value. The method in brief: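 Each compound was tested on cln2 rad14 yeast. Inhibition of growth was calculated against vehicle-exposed controls.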
Assay [5] in a line: NCI Yeast Anticancer Drug Screen. Data for the bub3 strain (AID 167). Conditions: S. cerevisiae bub3 mutant strain, at 50.0 µM, stronger effect = higher value. The method in brief: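 Whole-cell yeast assay. The mutant strain was incubated with compounds, and growth inhibition was determined by comparison with vehicle-treated cells.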
Assay [6] is described as follows: NCI Yeast Anticancer Drug Screen. Data for the mlh1 rad18 strain (AID 175). Conditions: S. cerevisiae mlh1 rad18 strain growth inhibition; at 50.0 µM; stronger effect = higher value. Put shortly:
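Vehicle-treated cultures served as the reference for growth inhibition in a yeast strain carrying DNA damage repair alterations exposed to each compound.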

About 79,000 compounds went through this panel and 15% of them were active in at least one assay; those are over-represented in the sample as a whole. Unmarked numbers belong to inactive results. Activity calls are given as the source filed them. Cut-off read from the data, not from the text of the source: active = growth inhibition above about 70%; inactive = the rest. *1 amine or outer side, *2 acyl side, *3 side chain or, on linkers, in order; H or OH if unused. Where a SMILES comes first, the peptide text is derived from it. [ ]: non-standard residue; d: D form. X12 = NC(N)=NCC(O)CC(N[*:1])C(=O)[*:2]; Orn = NCCC[CH](N)C(=O)O

Consider `C(=C/c1ccccc1)/C=N/N1CCN(/N=C/C=C/c2ccccc2)CC1`, for which the growth inhibition in assay [1] is -1.4%; in assay [2], 20.6%; in assay [3], 14.8%; in assay [4] it was -7.1%; in assay [5] it was 18.5%; in assay [6], -7.05%.
On to `C/C=C/c1cc(C)cc(C)c1OC(C)CC` (stereo not given), for which the growth inhibition was -2.45% in assay [1]; -9.75% in assay [2]; 11.4% in assay [3]; -34.5% in assay [4]; -17.9% in assay [5]; 10.1% in assay [6].
As for `Cc1ccc(C(=O)N/N=C/c2ccc3ccccc3c2)cc1`, the growth inhibition in assay [1] is -1%; in assay [2] it was -13.2%; in assay [3] it was -5.25%; in assay [4] it was -13.8%; in assay [5], 33.4%; in assay [6], -5.3%.
For `CSC1=NC(C)(C)N=C(Oc2cc(Cl)cc(Cl)c2)N1`, the growth inhibition in assay [1] was -14.9%; in assay [2], -22.3%; in assay [3], -24.9%; in assay [4], -8.7%; in assay [5], -27.5%; in assay [6], -9.8%.
Regarding `CCCOC(=O)/C=C/C(=O)N1CC(C)N(C(=O)/C=C/C(=O)OCCC)CC1C` (stereo not given), the growth inhibition in assay [1] is 3.85%; in assay [2] it was -1.25%; in assay [3], 9.6%; in assay [4], 42.6%; in assay [5], -2.9%; in assay [6], 25.2%.
Consider `CCCCCCP(=O)(CCCCCC)C1CCCCC1`, for which the growth inhibition in assay [1] was 98.1% (active); in assay [2], 99.5% (active); in assay [3] it was 99.3% (active); in assay [4], 97.6% (active); in assay [5], 99% (active); in assay [6], 99% (active).
Regarding `S=C=NC12CC3CC(CC(C3)C1)C2`, the growth inhibition in assay [1] was -2%; in assay [2] it was 0.6%; in assay [3] it was 0.65%; in assay [4], 15.1%; in assay [5], -4.05%; in assay [6], -15.5%.
Regarding `O=C(O)CCC(=O)CCc1ccccc1C(=O)O`, the growth inhibition in assay [1] is 12.3%; in assay [2], -15.8%; in assay [3], 4.3%; in assay [4] it was -38.1%; in assay [5], -23.1%; in assay [6], 7.85%.
`OCC(CCl)(CCl)CCl`: the growth inhibition in assay [1] was 31%; in assay [2], 18.1%; in assay [3], 10.8%; in assay [4] it was 7.45%; in assay [5] it was 18.2%; in assay [6] it was 41%.
`C=C(Br)CN(C(C)=O)C1CCCCC1`: the growth inhibition in assay [1] was -9.2%; in assay [2], -10.7%; in assay [3], 8.05%; in assay [4] it was 18.6%; in assay [5], 15%; in assay [6] it was 26.8%.
With `C#CC[N+](C)(CC#C)CC#C`, the growth inhibition was 9.85% in assay [1]; 7.8% in assay [2]; 13% in assay [3]; 11.9% in assay [4]; 9.7% in assay [5]; 9.2% in assay [6].
Turning to `O=[N+]([O-])c1ccccc1Sc1ccc2c3c(cccc13)CN(CCCO)C2`, the growth inhibition in assay [1] was 66.3%; in assay [2], 7.05%; in assay [3] it was 47.6%; in assay [4], 6.8%; in assay [5], 7.15%; in assay [6] it was 50.9%.
Regarding `CC1=NN(C(=O)Cc2ccccc2)C(=O)/C1=C\c1ccc([N+](=O)[O-])cc1`, the growth inhibition in assay [1] is -38.2%; in assay [2], -41.5%; in assay [3], -52.4%; in assay [4] it was -26.4%; in assay [5] it was -55%; in assay [6], -55.8%.
As for `COC1/C=C/OC2(C)Oc3c(C)c(O)c4c(O)c(c(C5SCCS5)c(O)c4c3C2=O)NC(=O)/C(C)=C\C=C\C(C)C(O)C(C)C(O)C(C)C(O)C1C` (stereo not given), the growth inhibition in assay [1] is 5.15%; in assay [2], 19.1%; in assay [3] it was -10.8%; in assay [4], 4.85%; in assay [5], 0%; in assay [6], 36.9%.
Take `CC(O)C(NC(=O)C(CCCN)NC(=O)C(CC(O)CN=C(N)N)NC(=O)C(N)CCCN=C(N)N)C(=O)NC(CCCN)C(=O)NC(CC(O)CN=C(N)N)C(=O)NC(Cc1ccc(O)cc1)C(=O)O` (stereo not given) (tested in a mixture with another compound) (H-R[X12][Orn]T[Orn][X12]Y-OH; configuration not given here): the growth inhibition in assay [1] was 39.6%; in assay [2] it was -3.3%; in assay [3] it was 19.5%; in assay [4], 8.45%; in assay [5] it was 27.9%; in assay [6], 38.1%.
With `C=Cc1c(C)c2cc3[nH]c(cc4nc(cc5nc(cc1[nH]2)C(C)=C5CCC(=O)OC)C(CCC(=O)OC)=C4C)c(C)c3C=C`, the growth inhibition in assay [1] is 8.1%; in assay [2], 6.45%; in assay [3], 10.3%; in assay [4] it was 13.1%; in assay [5], -1.05%; in assay [6], -5.85%.
For the molecule `CC(=O)NC(Cc1ccccc1)C(=O)Nc1ccccc1C` (stereo not given), the growth inhibition is 9.1% in assay [1]; -18.3% in assay [2]; 14.8% in assay [3]; 10.6% in assay [4]; 7.75% in assay [5]; 7.35% in assay [6].
Take `O=C1Nc2ccccc2C12OCCS2` (stereo not given): the growth inhibition in assay [1] was -4.1%; in assay [2], 25.2%; in assay [3], 17.2%; in assay [4], -7.4%; in assay [5], 5.25%; in assay [6], 7.25%.
Consider `Cc1ccc(S(=O)(=O)N(c2c(F)cc(C#N)cc2F)S(=O)(=O)c2ccc(C)cc2)cc1`, for which the growth inhibition was 51.7% in assay [1]; 6.35% in assay [2]; 32.8% in assay [3]; 30.1% in assay [4]; 2.6% in assay [5]; 31.6% in assay [6].
With `COc1ccccc1Nc1nc2c([nH]1)c(=O)n(C)c(=O)n2C`, the growth inhibition in assay [1] is -33.9%; in assay [2], -15.2%; in assay [3], -41.9%; in assay [4] it was -32.8%; in assay [5], -4%; in assay [6], -5.85%.
